Smad3 FoxH1 inh: Smad3/FoxH1 peptide binding inhibitors, primary screen, biochemical, TR-FRET. Mothers against decapentaplegic homolog 3 (Homo sapiens), P84022. TR-FRET Smad3/Dy647-FoxH1 peptide binding, europium anti-His. inhibition, % at 25 µM. actives 0.29% (n = 88,000). AID 630, 2007;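 active = compounds that reduce the energy-transfer binding signal between the protein and its labelled peptide by more than half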;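 note: 0% = Smad3 plus labelled peptide maximal FRET and 100% = peptide-only background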
TNAP act DEA: human TNAP enzyme activators, primary screen, biochemical, luminescent, intermediate phosphate acceptor level. Alkaline phosphatase, tissue-nonspecific isozyme (Homo sapiens), P05186. purified TNAP, CDP-star luminescence, 100 mM DEA, 30 min; active compounds read high; scale: 0 levamisole-inhibited, 1 vehicle-only enzyme. activation factor at 20 µM. 64,000 tested, under 10 active. AID 813, 2007;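 active = activation factor of at least 2 at 20 µM, relative to controls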
Target sequence (P05186 whole entry, looked up): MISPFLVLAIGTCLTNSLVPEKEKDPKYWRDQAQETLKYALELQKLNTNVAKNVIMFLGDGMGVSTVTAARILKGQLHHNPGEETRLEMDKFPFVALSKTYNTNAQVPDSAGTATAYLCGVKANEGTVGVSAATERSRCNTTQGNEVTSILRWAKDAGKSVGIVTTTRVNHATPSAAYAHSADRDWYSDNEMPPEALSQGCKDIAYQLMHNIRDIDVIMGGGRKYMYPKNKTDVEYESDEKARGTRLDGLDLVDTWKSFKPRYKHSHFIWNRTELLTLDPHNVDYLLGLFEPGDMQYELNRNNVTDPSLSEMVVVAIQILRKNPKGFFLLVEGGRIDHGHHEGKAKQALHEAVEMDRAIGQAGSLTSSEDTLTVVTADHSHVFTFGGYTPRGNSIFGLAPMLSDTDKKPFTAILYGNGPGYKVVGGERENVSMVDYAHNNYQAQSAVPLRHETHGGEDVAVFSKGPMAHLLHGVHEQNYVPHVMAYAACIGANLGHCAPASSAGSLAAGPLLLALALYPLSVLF
PostGolgi ctrl: growth inhibition of yeast control strain, primary screen, counter-screen for post-Golgi transport modulator project; actives 5% (n = 98,000); efflux-deficient yeast background strain, growth absorbance A615, 16 h; inhibition, % at 10 µM; AID 738, 2007
PostGolgi yeast: phenotypic screen on post-Golgi transport, primary screen; post-Golgi transport phenotypic cell assay; inhibition, % at 10 µM; actives 0.9% (n = 98,000);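 note: yeast cells grown in 1536-well plates; yeast grown about 18 h at 30C before absorbance read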
hDAT+cocaine: changed hDAT dopamine uptake under cocaine IC80, either direction, primary screen, cocaine antagonist project, cell-based, LLC-PK1 hDAT, [14C]-dopamine uptake, MLSMR | AID 449768, 2010 | actives 1.3% (n = 110,000) | LLC-PK1 hDAT cells, [14C]-dopamine uptake with cocaine IC80; actives deviate in either direction | B-score at 10 µM;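 active = Z score or B-score, a plate-position-corrected score, falls beyond the plate's 99.7% confidence bounds, in either direction; inactive = both scores lie inside the 99.7% bounds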;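 note: scored against the spread of the other compound wells on the same plate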
Cav32 inh: Cav3.2 calcium influx blockers – cell-based, Fluo-4 calcium fluorescence, FDSS, MLSMR library, primary screen; actives 4% (n = 100,000); B-score at 10 µM; Cav3.2-expressing cells; active compounds read low; AID 449739, 2010; Voltage-dependent T-type calcium channel subunit alpha-1H (Homo sapiens), O95180;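 active = single-dose well whose peak fluorescence ratio is a statistical outlier from its plate by either plate-standardised score or position-corrected B-score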
Numbers without * were called inactive; nt = not tested or not shown. This is a sample that favours compounds with a hit; in the whole collection about 8.7% have one here. Cut-off read from the data, not from the text of the source, unless noted: active = inhibition above about 30%; inactive = the rest.

SMILES | Smad3 FoxH1 inh | TNAP act DEA | PostGolgi ctrl | PostGolgi yeast | hDAT+cocaine | Cav32 inh
CCCC(=O)N1CCN(S(=O)(=O)c2cc(Cl)ccc2OC)CC1 | 10 | 1 | 32* | 3 | 0.28 | 0.24
Oc1ccccc1-c1cc(-c2ccccc2)no1 | nt | nt | 43* | 3 | -0.4 | 0.14
CC(C)C1O/C(=N/C(=O)Nc2ccc(Cl)c(Cl)c2)NC1=O (stereo not given) | -9 | nt | 92* | 98* | -0.14 | -5*
C=CCn1c(SCc2c(C)noc2C)nc2ccccc2c1=O | -10 | nt | 16 | -5 | -0.5 | 0.29
COCCN1CCN(c2c3c(nc4cc(-c5cccc(F)c5)nn24)CCC3)CC1 | 3 | nt | nt | nt | 1.9 | 0.27
Cc1cccc(CSc2nnnn2-c2ccccc2)c1 | 10 | nt | 10 | 3 | -0.81 | -2.5
CCOC(=O)CCN(Cc1cccs1)S(=O)(=O)c1ccc(F)cc1 | nt | 0.9 | 14 | 2 | 1.3 | -1
COc1ccc(OC2C(=O)N(c3ccc(F)cc3)C2c2ccc(OC)c(OC)c2)cc1 (stereo not given) | nt | nt | 14 | 0 | 0.1 | -3
COc1ccc(S(=O)(=O)N(CC(=O)N/N=C/c2cccs2)c2ccc(C)cc2)cc1OC | nt | nt | -3 | 17 | -0.51 | -6.1*
Cc1ccc2nc(NC(=O)C3CCN(S(=O)(=O)c4cccs4)CC3)sc2c1 | 2 | 0.9 | 44* | 38* | 0.26 | -3.5
O=S(=O)(c1ccccc1)c1cnn(-c2ccccc2)c1-c1ccc(Cl)cc1 | nt | nt | 39* | 6 | -0.46 | -3.9*
OC[C@@H]1CCC[C@H](n2cnc3c(=S)nc[nH]c32)O1 | 55* | nt | nt | nt | nt | nt
C[C@H](C(=O)C=[N+]=[N-])N1C(=O)c2ccccc2C1=O | 9 | 1 | 15 | 2 | -7.1* | -0.87
O=C(Nc1ccccc1N1CCN(C(=O)c2ccccc2)CC1)c1cc2ccccc2o1 | -5 | 1 | 36* | -4 | 0.0062 | 0.85
COc1ccc(OC)c(S(=O)(=O)n2nc(C)cc2C)c1 | -2 | nt | 21 | 14 | 0.4 | -0.026
Nc1nc2ccccc2nc1N | 13 | 0.9 | 5 | -10 | -8* | -0.0094
FC(F)(F)c1cnc2c(-c3ccc(Cl)cc3Cl)noc2c1 | -2 | nt | 11 | -7 | -0.9 | -0.43
O=C(NCCCN1CCCC1=O)c1cccs1 | 0 | 1.1 | 9 | 2 | nt | nt
Cc1ccc(OCCn2c(CCCO)nc3ccccc32)cc1 | -14 | 1 | 3 | 9 | -0.82 | -3.4
Cc1ccc(C(=O)NCCN2C3=NC[C@H](Cc4ccc(O)cc4)N3C[C@H]2Cc2ccc(O)cc2)cc1Br | nt | nt | nt | nt | 0.43 | 1.3
O=[N+]([O-])/C=C/c1c(OCc2ccccc2)ccc2ccccc12 | 7 | nt | 99* | 105* | -0.26 | -1.5
CCCC(=O)Nc1ccc(NC(=O)CCc2ccccc2)cn1 | 5 | 0.8 | 1 | 30* | -0.086 | 0.42
[N-]=[N+]=CC(=O)CC(c1ccccc1)N1C(=O)c2ccccc2C1=O (stereo not given) | 13 | 0.9 | 2 | -3 | nt | nt
Cc1cc(-c2ccco2)c(C#N)c2nc3ccccc3n12 | 5 | 1 | 83* | 25 | -0.23 | -0.69
COC(=O)CSc1ccc(-c2nc3ccc(C)cc3[nH]2)cn1 | nt | nt | -7 | -1 | -0.51 | -1.7
SMILES | Smad3 FoxH1 inh | TNAP act DEA | PostGolgi ctrl | PostGolgi yeast | hDAT+cocaine | Cav32 inh
Cc1nn(-c2ccccc2)c2c1C(=O)N(Cc1ccccc1)C(=O)C(C)(C)C2 | 0 | nt | 24 | 3 | -0.47 | -4.3
O=C(c1ccc(COc2ccc(Cl)cc2)o1)N1CCN(Cc2ccc3c(c2)OCO3)CC1 | -17 | 0.9 | 52* | nt | 0.31 | -3.3
CCc1ccc(NC(=O)C2(c3ccccc3)CC2(Cl)Cl)cc1 (stereo not given) | nt | nt | 31* | -2 | -0.94 | -2.8
Cc1ccc(C(=O)N2c3ccc(F)cc3CCC2C)o1 (stereo not given) | -3 | 0.9 | 7 | -7 | -1.5 | nt
COc1cccc(/C=N/NC(=O)c2nc(-c3ccccc3)cc(-c3ccccc3)n2)c1 | nt | nt | 11 | 0 | -0.09 | nt
CCOc1ccc(NC2c3ccccc3C(=O)N2Cc2ccco2)cc1 (stereo not given) | -16 | 0.9 | 6 | 7 | 0.92 | -4.7*
Cc1cccc(N2CCN(C(=O)c3ccc4ncsc4c3)CC2)c1C | nt | nt | 5 | -5 | 2.5* | -4.1
CCn1c(-c2ccc3ncccc3c2)n[nH]c1=S | nt | nt | 4 | 19 | 3.1* | -0.012
COc1ccc(C2CC(c3c(O)cc(C)oc3=O)=NCCS2)c(OC)c1 (stereo not given) | 5 | 0.9 | 9 | -16 | -1.2 | -2.2
Cc1noc(C)c1S(=O)(=O)Nc1ccc(C(=O)N2CCN(c3cccc(Cl)c3)CC2)cc1 | 4 | nt | 12 | 18 | -0.16 | -2.4
Cc1c(C(=O)Nc2ccc(Cl)cc2)c2ccccn2c1C(=O)c1ccccc1 | nt | nt | 10 | 12 | -9.5* | -0.9
NC(=O)CC(NC(=O)Cc1ccc(Br)cc1)c1ccc(NCCc2ccc(Cl)cc2)c([N+](=O)[O-])c1 (stereo not given) | nt | nt | nt | nt | -0.5 | -0.36
O=C(NC(=S)NNC(=O)c1cccs1)c1ccc(Br)o1 | nt | nt | 3 | 2 | -0.66 | -7.4*
CN1CCc2c(sc(NC(=O)c3ccc(S(=O)(=O)N4CCOCC4)cc3)c2C(N)=O)C1 | -10 | 0.9 | -1 | 6 | -0.9 | -0.33
CCc1ccc2oc(-c3cc(N)ccc3Cl)nc2c1 | -11 | 0.9 | 35* | 1 | -1.2 | -0.82
O=C(CCCOc1ccc(Cl)cc1Cl)Nc1ccncc1 | 13 | nt | 61* | 25 | 1.6 | 0.7
C=CCSC(=C(C#N)C#N)c1cc2c([nH]1)CCCC2 | 8 | nt | 24 | 5 | -0.051 | -6.3*
O=C(Oc1c(Cl)cc(Cl)c2cccnc12)c1ccco1 | 7 | nt | 31* | 6 | -0.62 | -1.8
CCCS(=O)(=O)c1c(S(=O)(=O)CCC)c2cnccn2c1C(=O)c1ccc(F)cc1 | 3 | 0.9 | -5 | 4 | -1.3 | 0.29
COc1ccc(/C=C2\CCc3ccccc3C2=O)cc1OC | nt | nt | 23 | -3 | -1.2 | -1.2
Cc1cccc(CCNS(=O)(=O)c2ccc3c(c2)n(C)c(=O)c(=O)n3C)c1 | -7 | nt | 14 | -10 | -0.2 | -0.14
CC1CC(C)(C)N2C(=O)C3(Nc4ccccc4S3)c3cccc1c32 (stereo not given) | 7 | nt | 45* | -1 | 0.51 | -4.7*
Nc1nonc1C(=O)NCCNCc1cc(Br)ccc1OCc1ccccc1F | 0 | 0.9 | 7 | 3 | 0.098 | -6.9*

High-throughput results deposited in PubChem by several laboratories.
